This passage reports potency estimated from few doses results from publication PMC11062922 (Nature Chemical Biology, 2023).

Like-named read-outs stand apart in the source and are kept apart here.

Design in all cases: species or system human, MV4-11 + K-562 + COLO205 + SK-N-BE2 + OVCAR-8
One test deals with ADRBK1. The conditions noted are these: read-out: apparent Kd; compound concentrations: 100 nM and 1000 nM (sheet 'Samples'), CATDS: 7.1088636568514996E-2; n = 1.
The subject of another test is FLT3. The following applies: read-out: apparent Kd; compound concentrations: 100 nM and 1000 nM (sheet 'Samples'), CATDS: 0.11498835622255001; n = 1.
In another test the test system is FRK. The following applies: read-out: apparent Kd; compound concentrations: 100 nM and 1000 nM (sheet 'Samples'), CATDS: 9.2307505689948E-2; n = 1.
The next test has as its system MAP2K5. The following applies: read-out: apparent Kd; compound concentrations: 100 nM and 1000 nM (sheet 'Samples'), CATDS: 0.380124521697633; n = 1.
A further test has as its system PDGFRB. The conditions noted are these: read-out: apparent Kd; compound concentrations: 100 nM and 1000 nM (sheet 'Samples'), CATDS: 7.8407173450410803E-2; n = 1.
For the next test, the system named is PRKCZ. The conditions noted are these: read-out: apparent Kd; compound concentrations: 100 nM and 1000 nM (sheet 'Samples'), CATDS: 7.7148514104913996E-2; n = 1.
Another test concerns PTK6. The conditions noted are these: read-out: apparent Kd; compound concentrations: 100 nM and 1000 nM (sheet 'Samples'), CATDS: 7.5013295148623801E-2; n = 1.
The subject of a further test is RIPK2. The following applies: read-out: apparent Kd; compound concentrations: 100 nM and 1000 nM (sheet 'Samples'), CATDS: 9.6327273582125797E-2; n = 1.
The subject of another test is RIPK3. The following applies: read-out: apparent Kd; compound concentrations: 100 nM and 1000 nM (sheet 'Samples'), CATDS: 0.614198823590974; n = 1.
The next test deals with ZAK. The following applies: read-out: apparent Kd; compound concentrations: 100 nM and 1000 nM (sheet 'Samples'), CATDS: 7.8640349215909094E-2; n = 1.
In another test the test system is AGPS. The conditions noted are these: read-out: apparent Kd; compound concentrations: 100 nM and 1000 nM (sheet 'Samples'), CATDS: 0.49272906791281001; n = 1.
A further test deals with NNT. The following applies: read-out: apparent Kd, compound concentrations: 100 nM and 1000 nM (sheet 'Samples'), n = 1.
The next test deals with AGK. The conditions noted are these: read-out: apparent Kd; compound concentrations: 100 nM and 1000 nM (sheet 'Samples'), CATDS: 6.7196554082181503E-2; n = 1.
Another test has as its system AKT1. The following applies: read-out: apparent Kd; compound concentrations: 100 nM and 1000 nM (sheet 'Samples'), CATDS: 5.9892362604304798E-2; n = 1.
In a further test the test system is AKT2. The following applies: read-out: apparent Kd; compound concentrations: 100 nM and 1000 nM (sheet 'Samples'), CATDS: 8.2030939692010002E-2; n = 1.
Another test has as its system CDK17. The conditions noted are these: read-out: apparent Kd; compound concentrations: 100 nM and 1000 nM (sheet 'Samples'), CATDS: 6.2311196568293398E-2; n = 1.
A further test relates to CLK4. The following applies: read-out: apparent Kd; compound concentrations: 100 nM and 1000 nM (sheet 'Samples'), CATDS: 7.8018331182730397E-2; n = 1.
In a further test the test system is MAP2K1. The conditions noted are these: read-out: apparent Kd; compound concentrations: 100 nM and 1000 nM (sheet 'Samples'), CATDS: 7.0817886716783296E-2; n = 1.
The subject of a further test is MAP2K2. The conditions noted are these: read-out: apparent Kd, n = 1.
For the next test, the system named is MAPKAPK2. The conditions noted are these: read-out: apparent Kd; compound concentrations: 100 nM and 1000 nM (sheet 'Samples'), CATDS: 7.7313280603985193E-2; n = 1.
The test system of another test is NQO1. The conditions noted are these: read-out: apparent Kd; compound concentrations: 100 nM and 1000 nM (sheet 'Samples'), CATDS: 0.112965714749218; n = 1.
The test system of a further test is PIP4K2C. The conditions noted are these: read-out: apparent Kd; compound concentrations: 100 nM and 1000 nM (sheet 'Samples'), CATDS: 6.1582136800339998E-2; n = 1.
In the next test the test system is PRKAG2. The following applies: read-out: apparent Kd; compound concentrations: 100 nM and 1000 nM (sheet 'Samples'), CATDS: 7.1492957845938399E-2; n = 1.
A further test has as its system TNIK. The following applies: read-out: apparent Kd; compound concentrations: 100 nM and 1000 nM (sheet 'Samples'), CATDS: 6.4996238797789693E-2; n = 1.
Another test deals with VDAC3. The conditions noted are these: read-out: apparent Kd; compound concentrations: 100 nM and 1000 nM (sheet 'Samples'), CATDS: 6.7332646365255294E-2; n = 1.
The subject of the next test is AKT3. The following applies: read-out: apparent Kd; compound concentrations:100 nM and 1000 nM (sheet 'Samples'); n = 1.
In the next test the test system is GSK3A. The conditions noted are these: read-out: apparent Kd; compound concentrations:100 nM and 1000 nM (sheet 'Samples'); n = 1.
Another test relates to GSK3B. The conditions noted are these: read-out: apparent Kd; compound concentrations:100 nM and 1000 nM (sheet 'Samples'); n = 1.
A further test concerns SKIV2L2. The conditions noted are these: read-out: apparent Kd; compound concentrations:100 nM and 1000 nM (sheet 'Samples'); n = 1.
Another test relates to ATM. The conditions noted are these: read-out: apparent Kd; compound concentrations: 100 nM and 1000 nM (sheet 'Samples'), CATDS: 0.230066198267698; n = 1.
In the next test the test system is CDC42. The conditions noted are these: read-out: apparent Kd; compound concentrations: 100 nM and 1000 nM (sheet 'Samples'), CATDS: 0.120707875604042; n = 1.
A further test has as its system MTOR. The conditions noted are these: read-out: apparent Kd; compound concentrations: 100 nM and 1000 nM (sheet 'Samples'), CATDS: 0.13183909981737599; n = 1.
The next test concerns PIK3CA. The following applies: read-out: apparent Kd; compound concentrations: 100 nM and 1000 nM (sheet 'Samples'), CATDS: 0.214179011469951; n = 1.
For a further test, the system named is PIK3CD. The conditions noted are these: read-out: apparent Kd; compound concentrations: 100 nM and 1000 nM (sheet 'Samples'), CATDS: 0.39108548114929897; n = 1.
A further test concerns PKN3. The following applies: read-out: apparent Kd; compound concentrations: 100 nM and 1000 nM (sheet 'Samples'), CATDS: 0.11684999356733999; n = 1.

For the molecule `CNC(=O)c1ccc2c(c1)ncn2-c1ccc(CC(=O)OC(C)(C)C)cc1` [GSK840], the potency estimated from few doses in the test with ADRBK1 was 2.02 µM; with FLT3, 0.469 µM; with FRK it was 0.857 µM; in the test on MAP2K5, 0.0121 µM; with PDGFRB, 1.42 µM; in the test with PRKCZ, 1.5 µM. For the same molecule, the potency estimated from few doses with PTK6 is 1.65 µM; in the test on RIPK2, 0.759 µM; in the test on RIPK3, 0.00467 µM; in the test with ZAK, 1.4 µM.
For the molecule `Cc1cc(O)cc(C)c1/C=C/c1cncc(C(=O)N(C)C)c1` [GW427984X], the figures for the potency estimated from few doses with AGPS and in the test on NNT (CATDS: 0.50748873234437097) were 1.86 µM and 1.75 µM, respectively.
Take `Cc1nnc(-c2ccc(C)c(-c3ccc(C(=O)NCc4ccc(Cl)cc4)cc3)c2)o1` [GW708893X]: the potency estimated from few doses with AGK was 1.82 µM; with AKT1, 2.38 µM; with AKT2, 1.22 µM; with CDK17 it was 2.16 µM; in the test with CLK4 it was 1.34 µM; in the test with MAP2K1, 1.63 µM. In addition, the potency estimated from few doses in the test with MAP2K2 (compound concentrations: 100 nM and 1000 nM (sheet 'Samples'), CATDS: 8.1065909718248605E-2) is 1.25 µM; in the test on MAPKAPK2, 1.37 µM; in the test on NNT (CATDS: 6.8216764859784895E-2), 1.76 µM; in the test on NQO1 it was 0.726 µM; with PIP4K2C, 2.22 µM; with PRKAG2, 1.59 µM. Further, the potency estimated from few doses with TNIK is 1.96 µM; in the test with VDAC3 it was 1.81 µM.
Regarding `O=C1NC(=O)C(c2ccc(Cl)cc2)=C1Nc1ccc(Cl)c(C(=O)O)c1` [SB-360741], the potency estimated from few doses with AKT3 is 1.53 µM; with GSK3A, 0.601 µM; in the test on GSK3B, 1.31 µM; in the test with MAP2K2 (compound concentrations:100 nM and 1000 nM (sheet 'Samples')) it was 0.14 µM; in the test on SKIV2L2, 1.36 µM.
In the case of `Fc1ccc(-c2c(-c3ccncc3)nc3n2CCS3)cc1` [SKF-86055], the potency estimated from few doses is 0.174 µM with ATM; 0.94 µM in the test on CDC42; 0.688 µM with MTOR; 0.201 µM in the test with PIK3CA; 0.0713 µM in the test with PIK3CD; 1.07 µM with PKN3.
